Screening data as filed in PubChem BioAssay.
Shown is part of a subset that was picked to be rich in hits.
IDE exosite FP: insulin-degrading enzyme (human) exo-site inhibition; purified IDE, FL-6b probe fluorescence polarization; active compounds read low; z-score at 20 µM; 17,000 tested, 6.3% active; AID 1259349;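 active means z-score of -3 or lower, meaning strong loss of probe binding signal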;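 further: His-tagged human IDE residues 42-1019 made in E. coli with 30 nM FL-6b probe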
Target sequence (P14735 42-1019 limits assumed): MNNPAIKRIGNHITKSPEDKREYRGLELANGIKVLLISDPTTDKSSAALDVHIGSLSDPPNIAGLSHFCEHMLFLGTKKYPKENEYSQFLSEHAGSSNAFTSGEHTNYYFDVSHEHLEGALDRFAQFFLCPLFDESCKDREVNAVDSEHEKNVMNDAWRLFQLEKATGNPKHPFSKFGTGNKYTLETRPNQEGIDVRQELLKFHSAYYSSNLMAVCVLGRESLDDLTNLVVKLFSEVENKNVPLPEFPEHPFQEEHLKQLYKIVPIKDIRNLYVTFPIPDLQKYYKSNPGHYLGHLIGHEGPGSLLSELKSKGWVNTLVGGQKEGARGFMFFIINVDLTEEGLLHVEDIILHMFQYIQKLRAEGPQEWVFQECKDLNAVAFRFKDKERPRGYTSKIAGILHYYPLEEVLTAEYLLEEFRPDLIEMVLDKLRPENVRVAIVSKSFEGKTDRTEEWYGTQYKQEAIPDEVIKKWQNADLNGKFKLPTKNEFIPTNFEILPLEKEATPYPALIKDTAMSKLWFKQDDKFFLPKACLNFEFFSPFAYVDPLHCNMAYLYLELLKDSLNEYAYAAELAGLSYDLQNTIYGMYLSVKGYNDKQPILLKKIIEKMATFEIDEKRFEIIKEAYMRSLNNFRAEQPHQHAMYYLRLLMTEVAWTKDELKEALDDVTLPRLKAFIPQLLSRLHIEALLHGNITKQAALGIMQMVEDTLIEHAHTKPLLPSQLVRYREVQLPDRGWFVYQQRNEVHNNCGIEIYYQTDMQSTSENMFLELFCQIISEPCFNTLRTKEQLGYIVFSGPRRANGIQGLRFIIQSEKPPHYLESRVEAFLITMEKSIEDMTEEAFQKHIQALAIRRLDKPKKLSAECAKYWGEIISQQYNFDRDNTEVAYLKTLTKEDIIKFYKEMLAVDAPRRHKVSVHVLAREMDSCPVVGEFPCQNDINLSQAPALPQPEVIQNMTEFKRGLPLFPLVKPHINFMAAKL
Numbers without * were called inactive.

For COC(=O)c1ccc(CN2CC(=O)N3[C@H](CO)[C@@H](c4ccc(Br)cc4)[C@@H]3C2)cc1 the results were IDE exosite FP -3.5*.
For O=C(C1CC1)N1CC(=O)N2[C@H](C1)[C@@H](c1ccc(-c3ccccc3F)cc1)[C@@H]2CO the results were IDE exosite FP -8.1*.
Screening Cc1ccccc1-c1ccc([C@@H]2[C@H](CO)N3CCCCN(S(=O)(=O)Cc4ccccc4)C[C@@H]23)cc1 returned IDE exosite FP -4.7*.
Screening O=C(c1cccnc1)N1CCCCN2[C@H](CO)[C@@H](c3ccc(C#Cc4cccnc4)cc3)[C@@H]2C1 returned IDE exosite FP -0.3.
`O=C(c1ccccn1)N1CC(=O)N2[C@@H](CO)[C@@H](c3ccc(C#CC4CCCC4)cc3)[C@@H]2C1` gave IDE exosite FP 2.3.
For C[C@@H]1CCCCO[C@@H](CN(C)S(C)(=O)=O)[C@H](C)CN([C@@H](C)CO)C(=O)c2cc(NC(=O)NC3CCCCC3)ccc2O1 the results were IDE exosite FP 0.11.
CCc1nc(N2[C@H](CO)[C@@H](c3ccccc3-c3ccc(F)cc3)[C@@H]2C#N)sc1C was read as IDE exosite FP -0.48.
Screening COc1ccc(-c2ccc([C@@H]3[C@@H](CO)N4C(=O)CN(C(=O)c5cccnc5)C[C@@H]34)cc2)cc1 returned IDE exosite FP 0.76.
Screening O=C(Cc1ccccn1)N1CC(=O)N2[C@H](CO)[C@H](c3ccc(C#CC4CCCCC4)cc3)[C@@H]2C1 returned IDE exosite FP -0.63.
Cc1ccccc1-c1ccc([C@@H]2[C@@H](CO)N3C(=O)CN(C(=O)Nc4ccccc4)C[C@H]23)cc1 was read as IDE exosite FP -6.1*.
For Cc1ccc(S(=O)(=O)Nc2cccc3c2O[C@@H](CN(C)C(=O)Nc2ccc(C(F)(F)F)cc2)[C@H](C)CN([C@@H](C)CO)C3=O)cc1 the results were IDE exosite FP -0.26.
For CS(=O)(=O)N1[C@H](C#N)[C@@H](c2ccccc2-c2ccccc2F)[C@H]1CO the results were IDE exosite FP -0.14.
Screening OC[C@H]1Nc2ccc(C#Cc3ccc(F)cc3)cc2[C@@H]2[C@H]1CCN2Cc1ccc2c(c1)OCO2 returned IDE exosite FP 2.4.
Screening O=C(C1CCCC1)N1CC2(C1)[C@@H](c1ccccc1)[C@H](CO)N2Cc1ccc(Cl)cc1 returned IDE exosite FP -0.65.
C[C@@H]1CN([C@H](C)CO)C(=O)Cc2cc(N(C)C)ccc2O[C@@H]1CN(C)Cc1ccc(-c2ccccc2)cc1 was read as IDE exosite FP 0.14.
CC=Cc1ccc2n(c1=O)C[C@@H]1[C@@H](CO)[C@H](C(=O)N(C)C)N(C(=O)CC)[C@H]21 (mixture of isomers) was read as IDE exosite FP 1.1.
`COc1ccccc1-c1ccc([C@H]2[C@@H](CO)N(C(=O)NC(C)C)[C@H]2C#N)cc1` gave IDE exosite FP -16*.
`COCC(=O)N1CCCCN2[C@H](CO)[C@@H](c3ccc(C#Cc4cccnc4)cc3)[C@@H]2C1` gave IDE exosite FP 0.082.
`O=C(NC1CCCC1)N1CC(=O)N2[C@H](CO)[C@@H](c3ccc(-c4ccncc4)cc3)[C@H]2C1` gave IDE exosite FP 1.1.
CO[C@H]1CN(C)C(=O)c2cc(NC(=O)CC(F)(F)F)ccc2OC[C@H](C)N(CC2CC2)C[C@@H]1C was read as IDE exosite FP 1.6.
`O=C1CN(S(=O)(=O)Cc2ccccc2)C[C@H]2[C@H](c3ccc(C#Cc4cccc(F)c4)cc3)[C@@H](CO)N12` gave IDE exosite FP 3.8.
For CC[C@H]1C/C=C\C[C@H](c2ccc(OC)cc2OC)NC(=O)[C@H](C)CC(=O)N1 the results were IDE exosite FP 1.3.
Screening O=C(c1cccnc1)N1CC(=O)N2[C@H](C1)[C@@H](c1ccc(-c3ccc(F)cc3)cc1)[C@@H]2CO returned IDE exosite FP -1.9.
`O=C(CN1CCOCC1)N[C@@H]1CC[C@H](CCn2cc(C3CC3)nn2)O[C@H]1CO` gave IDE exosite FP 0.82.
`CN(C)C(=O)c1ccc(-c2ccc(C3[C@@H]4CN(C(=O)C5CC5)C[C@H]3N4)cc2)cc1` (stereo partly specified) gave IDE exosite FP 1.4.
`COc1ccc(-c2ccc([C@@H]3[C@@H](CO)N4C(=O)CN(C(=O)c5ccc6c(c5)OCO6)C[C@H]34)cc2)cc1` gave IDE exosite FP 0.31.
`O=C(CN1CCOCC1)N1CCCCN2[C@H](CO)[C@@H](c3ccc(C#Cc4ccccc4)cc3)[C@H]2C1` gave IDE exosite FP -3.3*.
For CN1C(=O)c2cc(NC(=O)c3ccc(F)c(F)c3)ccc2OC[C@@H]2O[C@H](CC(=O)N3CCCCC3)CC[C@@H]21 the results were IDE exosite FP -0.47.
O=C(C1CC1)N1CC(=O)N2[C@@H](CO)[C@H](c3ccc(C#Cc4cccc(F)c4)cc3)[C@@H]2C1 was read as IDE exosite FP -5.8*.
CCS(=O)(=O)N1CC(=O)N2[C@H](CO)[C@@H](c3ccc(-c4ccccc4C)cc3)[C@@H]2C1 was read as IDE exosite FP -16*.
`C/C=C/c1ccc([C@@H]2[C@H](CO)N(C(=O)CN(C)C)C23CN(C(=O)C2CCOCC2)C3)cc1` gave IDE exosite FP -1.2.
`CCC(=O)N1[C@H](CO)[C@H](c2ccc(-c3cncnc3)cc2)[C@@H]1CN(C)C(C)=O` gave IDE exosite FP -0.16.
For COc1cccc(-c2ccc([C@H]3[C@H](C#N)N(C(=O)Cc4ccncc4)[C@H]3CO)cc2)c1 the results were IDE exosite FP -2.7.
For Cc1cccc(-c2ccc([C@@H]3[C@@H](CO)N4C(=O)CN(C(=O)NC5CCCCC5)C[C@@H]34)cc2)c1 the results were IDE exosite FP -17*.
For COCC#Cc1ccc([C@H]2[C@@H](CO)N3C(=O)CN(C(=O)Nc4cc(F)ccc4F)C[C@@H]23)cc1 the results were IDE exosite FP 0.11.
`CCS(=O)(=O)N1CC(=O)N2[C@@H](CO)[C@H](c3ccc(C#CC4CC4)cc3)[C@@H]2C1` gave IDE exosite FP 4.4.
`O=C(Nc1ccccc1F)N1CC(=O)N2[C@H](CO)[C@@H](c3ccc(-c4ccccc4)cc3)[C@@H]2C1` gave IDE exosite FP -6*.
For COCC#Cc1ccc([C@H]2[C@@H](CO)N3C(=O)CN(C(=O)Nc4cc(F)ccc4F)C[C@H]23)cc1 the results were IDE exosite FP 0.33.
CCCC#Cc1ccc([C@H]2[C@H]3CN(S(C)(=O)=O)CCCCN3[C@H]2CO)cc1 was read as IDE exosite FP 2.7.
Screening C[C@@H]1CN([C@H](C)CO)C(=O)c2cc(/C=C/c3ccccc3)cnc2O[C@H]1CN(C)S(=O)(=O)c1ccccc1F returned IDE exosite FP -4.6*.
`Cc1noc(C)c1NC(=O)N(C)C[C@@H]1OCc2ccccc2-c2c(n(C)c3ccccc23)C(=O)N([C@@H](C)CO)C[C@H]1C` gave IDE exosite FP 0.61.
`Cc1ccccc1-c1ccc([C@@H]2[C@@H](CO)N3C(=O)CN(C(=O)Nc4ccc(F)cc4)C[C@@H]23)cc1` gave IDE exosite FP -11*.
`CS(=O)(=O)N1[C@H](CO)[C@H](c2ccccc2)[C@@H]1C#N` gave IDE exosite FP 1.6.
For COc1ccccc1NC(=O)N1CC(=O)N2[C@H](CO)[C@@H](c3ccc(-c4ccc(F)cc4)cc3)[C@H]2C1 the results were IDE exosite FP 1.1.
O=C(c1ccc2c(c1)OCO2)N1C[C@@H]2N[C@H](C1)C2c1ccc(-c2ccccc2F)cc1 (stereo partly specified) was read as IDE exosite FP -2.8.
For Cc1ccc(-c2ccc([C@@H]3[C@@H](CO)N4CCCCN(Cc5cncnc5)C[C@@H]34)cc2)cc1 the results were IDE exosite FP -0.54.
COc1ccc(S(=O)(=O)N2C[C@H](O)COC[C@@H]3O[C@H](CC(=O)N[C@H]4CCN(Cc5ccccc5)C4)CC[C@H]32)cc1 was read as IDE exosite FP -0.35.
